PAX8 inh HTS = inhibitors of PAX8 transcriptional activity in RMG-I cells. RMG-I TPO-luciferase reporter, SteadyGlo, 24 h. actives 1.2% (n = 360,000). inhibition, % at 12.6 µM;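 active means mean replicate inhibition at least 60% with every replicate also reaching 60%; inconclusive means only one of the two criteria is met; inactive means mean below 60% and not all replicates reaching 60%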;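 further: luciferase light reporting Pax8 driven TPO promoter activity; plate controls were median of neutral control wells for no effect and mitoxantrone controls for full effect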
EWS-Fli block = inhibitors of EWS/Fli oncoprotein transcriptional activity. A673 NR0B1-luciferase reporter, viability-normalised. actives 0.67% (n = 350,000). inhibition, % at 12.6 µM;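 active means mean inhibition of at least 50% after viability correction, with every replicate also passing that limit; inconclusive means mean reaches 50% but only one of two replicates passes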;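 further: firefly luciferase signal divided by Alamar Blue viability fluorescence both relative to DMSO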
PGC1a acetyl inh = lowers PGC1a acetylation signal in U2OS cells. actives 0.17% (n = 350,000). inhibition, % at 15.6 µM. AlphaScreen anti-acetyl-lysine; with virally co-expressed GCN5 acetyltransferase;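 active means every replicate shows inhibition of at least 40%; inconclusive means mean inhibition at least 40% but some replicate below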;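 further: 0% = neutral control wells and 100% = positive control wells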
LGR2 inh = blocks bursicon-induced cAMP signaling via Drosophila LGR2. actives 0.35% (n = 380,000). HEK293 LGR2, CRE-luciferase, bursicon-stimulated, 4 h. inhibition, % at 9.99 µM. AID 720647;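 active means drop in luminescence signal, shown as inhibition above about 50% in the replicate tests, limit read from the data, passing the limit was not always enough; inconclusive means probably only some replicates passing the limit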;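 further: agonist challenge used bursicon conditioned medium at about half maximal strength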
rRNA inh HTS = inhibits bacterial ribosomal RNA function over humanized ribosomes; E. coli WT GFP vs humanized-ribosome RFP mutants, fluorescence, 24 h; active compounds read low; DMSO median 0, no signal -100; GFP signal change (wild-type ribosome), % (concentration not given with the values); actives 1.6% (n = 350,000);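 active means significant combined selectivity score with lowered wild-type GFP, culture density cut under 30%, mutant RFP and density less affected; inactive means any of these conditions unmet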
SIRT5 inh = blocks human SIRT5 desuccinylation of peptide; Q9NXA8; Purified SirT5, succinyl-peptide AMC, trypsin-coupled fluorescence; inhibition, % at 15 µM; actives 1.1% (n = 330,000); AID 652115; in the data active means inhibition above about 15%; inconclusive means no clear call, values can overlap the other calls
Target sequence (Q9NXA8 whole entry, looked up): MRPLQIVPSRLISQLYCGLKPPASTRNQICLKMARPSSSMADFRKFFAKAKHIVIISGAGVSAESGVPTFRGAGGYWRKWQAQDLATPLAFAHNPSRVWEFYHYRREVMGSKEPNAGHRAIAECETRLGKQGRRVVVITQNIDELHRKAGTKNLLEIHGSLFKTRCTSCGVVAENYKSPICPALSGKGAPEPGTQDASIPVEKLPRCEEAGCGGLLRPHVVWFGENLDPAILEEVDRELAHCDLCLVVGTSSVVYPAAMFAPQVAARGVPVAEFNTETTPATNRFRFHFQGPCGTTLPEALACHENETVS
* marks the source's active call; other numbers are inactive results; ? = inconclusive; · = not tested or not shown. Compounds with a hit are over-represented: about 3.4% of the library has one in this group of screens.

SMILES	PAX8 inh HTS	EWS-Fli block	PGC1a acetyl inh	LGR2 inh	rRNA inh HTS	SIRT5 inh
C[C@@H](NC(=O)C[C@H]1C[C@H]2c3cc(NS(C)(=O)=O)ccc3O[C@H]2[C@@H](CO)O1)c1ccccc1	2	4	2	13	5	-1
CO[C@H](CN(C)Cc1nccs1)[C@@H](C)CN([C@@H](C)CO)S(=O)(=O)c1ccc(C)cc1	·	16	0	15	-1	19*
Nc1nc(Cl)cc(Nc2ccccc2Cl)n1	-18	-19	·	-13	5	3
COc1cccc(S(=O)(=O)N[C@@H]2C=C[C@@H](CC(=O)NCc3ccc(F)cc3)O[C@@H]2CO)c1	18	6	8	-3	0	-2
Cc1cc2nnc(SCC(=O)NCc3ccco3)n2c2ccccc12	31	51*	3	2	-5	2
Cc1cc(N/N=C(/CCC(=O)O)C(=O)O)nc2ccccc12	-11	18	·	5	-9	7
C#CCn1ccc(O)c(Cc2c(F)cccc2Cl)c1=O	-20	7	-8	5	2	-2
Cc1cc(C2=NNC(=NCCc3ccccc3)SC2)c(C)n1-c1c(C)n(C)n(-c2ccccc2)c1=O	-37	9	63*	13	7	4
COCCCN=C1NN=C(c2cc(C)n(-c3ccccc3F)c2C)CS1	-36	58*	·	6	-2	1
CC1CC(C)(C)NC(=S)N1CCCC(=O)Nc1ccc(Br)cc1 (stereo not given)	7	15	-9	0	-37*	0
CN(C)Cc1c(O)ccc2c(=O)c(-c3ccccc3Cl)c(C(F)(F)F)oc12	-14	7	9	-4	-15	5
Nc1[nH]c(C(=O)c2ccccc2)c(-c2ccccc2Cl)c1C(=O)c1ccccc1	-9	8	·	7	-27*	-5
N#Cc1cc2cc3c(cc2nc1SCC(=O)N1CCCC1)OCCO3	·	·	4	·	·	·
COc1ccc(S(=O)(=O)Nc2ccc3c(c2)C(=O)N([C@H](C)CO)C[C@H](C)[C@@H](CN(C)S(=O)(=O)c2ccc(F)cc2)OCCCC[C@H](C)O3)cc1	76*	-5	-5	-1	-4	11
CCCCNc1c(-c2ccc(OC)c(SC3CCCCC3)c2)nc2cc(C)ccn12	26	41	0	27	·	·
COc1cc(/C=C(\C#N)C(N)=O)ccc1OS(=O)(=O)c1ccc(C)cc1	29	-3	-7	-4	-24*	-8
COc1cc(C(=O)NCc2cc(C)nc3ccccc23)cc(OC)c1OC	2	6	-2	-12	9	2
C[C@H](O)C#Cc1cnc2c(c1)C(=O)N([C@H](C)CO)C[C@@H](C)[C@@H](CN(C)Cc1ccc(-c3ccccc3)cc1)O2	65*	11	3	-8	-3	-4
Cn1nc(-c2ccccc2)c(/C=N/O)c1Cl	0	-5	-4	10	14	2
Cc1ccc2nc(C)c3c(c2c1)OC(C(C)(Cl)Br)C3 (stereo not given)	3	21	-12	-6	-10	-3
Cc1ccc(-c2noc(CSc3nnc(Cc4ccccc4)n3-c3cccc(C)c3)n2)cc1	·	8	-6	23	-7	-1

High-throughput results (PubChem)
